According to PubChem BioAssay AID624138 (Broad Institute, 2012):
Hit rate of the full screen: of about 17,000 compounds, about 35 (0.2%) were called active.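 The calls were made as follows: active = compounds whose four printed spots each show fluorescence over background unusually high for their array block, chance value under 7%; inactive = the rest.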 The full list was thinned out, with actives kept by preference.

The compounds below were run against Signal transducer and activator of transcription 3 (Homo sapiens) (UniProt P40763) (assay: STAT3 binders, primary screen, biochemical, small molecule microarray, single point, set 2 (AID 624138)). Details: His-STAT3 binding, anti-His fluorescence.
Sequence of Signal transducer and activator of transcription 3 (Homo sapiens) (P40763 whole entry, looked up): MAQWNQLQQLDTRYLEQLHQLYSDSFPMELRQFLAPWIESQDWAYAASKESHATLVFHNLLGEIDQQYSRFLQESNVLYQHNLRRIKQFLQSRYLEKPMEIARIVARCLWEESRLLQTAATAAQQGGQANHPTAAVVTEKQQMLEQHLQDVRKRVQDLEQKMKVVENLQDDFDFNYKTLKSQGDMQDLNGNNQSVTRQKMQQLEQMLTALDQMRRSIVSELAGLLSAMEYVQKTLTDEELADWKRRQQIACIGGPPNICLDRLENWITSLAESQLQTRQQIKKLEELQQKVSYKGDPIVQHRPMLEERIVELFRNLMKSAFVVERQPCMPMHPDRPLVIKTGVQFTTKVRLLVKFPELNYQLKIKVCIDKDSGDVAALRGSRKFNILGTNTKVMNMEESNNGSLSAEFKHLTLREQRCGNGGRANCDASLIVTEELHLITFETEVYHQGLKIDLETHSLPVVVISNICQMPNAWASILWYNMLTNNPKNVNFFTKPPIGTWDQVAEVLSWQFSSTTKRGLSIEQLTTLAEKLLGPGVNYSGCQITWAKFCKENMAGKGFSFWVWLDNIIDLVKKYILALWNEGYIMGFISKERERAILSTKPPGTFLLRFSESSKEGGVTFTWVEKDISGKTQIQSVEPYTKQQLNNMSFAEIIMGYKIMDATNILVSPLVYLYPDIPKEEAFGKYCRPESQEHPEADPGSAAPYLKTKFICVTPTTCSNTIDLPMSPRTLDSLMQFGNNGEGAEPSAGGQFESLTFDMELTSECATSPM

SMILES | outcome
C[C@@H]1CN([C@H](C)CO)C(=O)c2cc(NS(=O)(=O)c3ccccc3)ccc2O[C@@H](C)CCCCO[C@@H]1CN(C)C(=O)CCC(F)(F)F | inactive
C[C@@H]1CCCCO[C@@H](CN(C)C(=O)c2ccccc2)[C@H](C)CN([C@@H](C)CO)C(=O)c2cc(NS(=O)(=O)c3cn(C)cn3)ccc2O1 | inactive
Cc1noc(C)c1NC(=O)N(C)C[C@@H]1Oc2ccc(NC(=O)Nc3ccc4c(c3)OCO4)cc2CC(=O)N([C@H](C)CO)C[C@H]1C | inactive
C=C1C(=C/C=C2\CCC[C@]3(C)[C@@H]([C@H](C)CCCC(C)(C)O)CC[C@@H]23)C[C@@H](O)C[C@@H]1O | inactive
CNC[C@@H]1Oc2ccc(NC(=O)Nc3ccc4c(c3)OCO4)cc2C(=O)N([C@H](C)CO)C[C@@H]1C | inactive
Cc1noc(C)c1NC(=O)N(C)C[C@@H]1OCCCC[C@@H](C)Oc2ccc(NC(=O)C3CCCCC3)cc2C(=O)N([C@H](C)CO)C[C@@H]1C | inactive
Cc1ccc(Cn2c(NCc3nc4ccccc4n3C)nc3ccccc32)cc1 | inactive
COc1ccc(S(=O)(=O)N2CCN(c3ccccn3)CC2)cc1N(C)S(=O)(=O)c1ccccc1 | inactive
C[C@H]1CN([C@@H](C)CO)C(=O)c2cc(NC(=O)Nc3ccccc3)ccc2O[C@@H]1CN(C)C(=O)Nc1ccccc1 | inactive
O=C(C1=C[C@H](C2CC2)C[C@H](OCc2ccc(CO)cc2)O1)N1CCN(Cc2ccccc2)CC1 | inactive
C[C@@H]1CN([C@H](C)CO)C(=O)c2cc(NC(=O)Nc3ccccc3)ccc2O[C@@H](C)CCCCO[C@@H]1CN(C)S(=O)(=O)c1ccc(F)cc1 | inactive
C=CCn1c(SCc2nc3ccccc3[nH]2)nnc1-c1ccccc1 | inactive
C[C@@H]1CCCCO[C@@H](CN(C)C(=O)Cc2ccccc2)[C@H](C)CN([C@@H](C)CO)C(=O)c2cc(NC(=O)Nc3ccc(F)cc3)ccc2O1 | inactive
O=[N+]([O-])c1ccc(NCCNS(=O)(=O)c2ccc(Br)cc2)c(C(F)(F)F)c1 | inactive
C[C@@H]1CN([C@H](C)CO)C(=O)c2cccc(NS(=O)(=O)c3cn(C)cn3)c2O[C@@H]1CN(C)Cc1ccc(C(F)(F)F)cc1 | inactive
Cc1noc(C)c1S(=O)(=O)Nc1ccc2c(c1)C(=O)N([C@H](C)CO)C[C@H](C)[C@H](CN(C)C(=O)CCC(F)(F)F)OCCCC[C@H](C)O2 | inactive
C[C@@H]1CN([C@@H](C)CO)C(=O)CCCn2nncc2CO[C@@H]1CN(C)Cc1ccccc1 | inactive
CN(C)c1nc(Nc2nc3ccccc3[nH]2)nc(N(C)C)n1 | inactive
Cn1c(Cc2csc(N)n2)nnc1SC/C=C/c1ccccc1 | inactive
CC1(C)CC[C@@]2(C(=O)O)C(C1)C1=CCC3[C@@]4(C)CC[C@H](O)C(C)(C)C4CC[C@@]3(C)[C@]1(C)C[C@H]2O (some centres undefined) | inactive
COc1c(Br)cc2c(cc(C)n2-c2ccccc2)c1OCC(O)CNC(C)C (centres undefined) | inactive
C[C@@H]1CCCCO[C@@H](CN(C)C(=O)NC2CCCCC2)[C@H](C)CN([C@H](C)CO)C(=O)c2cc(NS(=O)(=O)c3ccc(Cl)cc3)ccc2O1 | inactive

SMILES | outcome
Cc1noc(C)c1NC(=O)Nc1ccc2c(c1)C(=O)N([C@@H](C)CO)C[C@H](C)[C@@H](CN(C)C(=O)C1CCCCC1)OCCCC[C@@H](C)O2 | inactive
C[C@@H]1CCCCO[C@@H](CN(C)Cc2ccccc2)[C@H](C)CN([C@H](C)CO)C(=O)c2cc(NS(=O)(=O)c3cccs3)ccc2O1 | inactive
COc1ccc(-c2cnc3c(-c4ccsc4)cnn3c2)cc1 | inactive
C[C@@H]1CN([C@@H](C)CO)C(=O)CCCn2cc(nn2)CO[C@H]1CN(C)Cc1cccc2c1OCCCO2 | inactive
CO[C@H]1C(=O)c2c(O)c(CC=C(C)C)c(O)c(CC=C(C)C)c2O[C@@H]1c1ccc(O)cc1 | inactive
C[C@@H]1CCCCO[C@@H](CN(C)C)[C@@H](C)CN([C@H](C)CO)C(=O)c2cc(NC(=O)c3ccncc3)ccc2O1 | inactive
CC(C)(O)C(O)COc1c2occc2cc2ccc(=O)oc12 (centres undefined) | inactive
CCOC(=O)c1c(CN2CCOCC2)nc2c3ccccc3ccn12 | inactive
COc1ccc(NC(=S)NCc2cc(C)n(C)n2)cc1OC | inactive
C[C@@H]1CCCCO[C@H](CN(C)C(=O)Nc2ccc3c(c2)OCO3)[C@@H](C)CN([C@@H](C)CO)C(=O)c2cc(NC(=O)CCC(F)(F)F)ccc2O1 | inactive
Oc1cc(O)c2c(c1)OC(c1ccc(O)c(O)c1)C(O)C2 (centres undefined) | inactive
CCn1c(SCC(=O)O)nnc1-c1ccc(OC)cc1 | inactive
C[C@@H]1CN([C@H](C)CO)C(=O)Cc2cc(NC(=O)CCN3CCOCC3)ccc2O[C@H]1CN(C)Cc1ccncc1 | inactive
C[C@@H]1CN([C@H](C)CO)C(=O)c2cccc(NC(=O)Nc3cccc4ccccc34)c2O[C@@H]1CN(C)C(=O)Nc1cccc2ccccc12 | inactive
OC(COc1ccc2ccccc2c1)Cn1cncn1 (centres undefined) | inactive
C[C@@H]1CCCCO[C@H](CN(C)C(=O)C2CCCCC2)[C@@H](C)CN([C@@H](C)CO)C(=O)c2cc(NC(=O)Nc3ccccc3)ccc2O1 | inactive
C[C@H]1CN([C@@H](C)CO)C(=O)c2cc(NS(=O)(=O)c3cn(C)cn3)ccc2O[C@H]1CN(C)CC1CCCCC1 | inactive
C[C@H]1CN([C@@H](C)CO)C(=O)CCCn2nncc2CO[C@H]1CN(C)Cc1ccccc1 | inactive
Cc1ccc(NC(=O)C(C)N(c2ccc(Cl)cc2)S(C)(=O)=O)c(C)c1 (centres undefined) | inactive
C[C@H](CO)N1C[C@H](C)[C@H](CN(C)S(=O)(=O)c2ccc(F)cc2)Oc2ncc(-c3ccc(F)cc3)cc2C1=O | inactive
C[C@H](CO)N1C[C@H](C)[C@H](CN(C)C)Oc2c(NS(=O)(=O)c3ccc(Cl)cc3)cccc2C1=O | inactive
Cc1ccc(-c2cc(C(F)(F)F)n3nc(C(=O)NCCN4CCOCC4)c(Cl)c3n2)cc1 | inactive
